This passage reports activity change, negative = inhibition and Potency results from PubChem BioAssay AID603 (National Center for Advancing Translational Sciences (NCATS), 2007).

About 180 (0.25%) of roughly 71,000 compounds were called active. The list comes from a sample in which actives are over-represented; it also holds similar structures and randomly drawn compounds. Entries that show only a call come without a potency. Values without a mark were called inactive. Calls follow the shape of the dose curve; as a rule, active = well fitted curve in the direction sought with a large enough effect; inconclusive = small, poorly fitted or top-dose-only effect; inactive = flat fitted curve, though single readings scatter.

This assay deals with DNA polymerase III holoenzyme (E. coli). Description: qHTS Assay for Inhibitors of DNA Polymerase III Holoenzyme System. Conditions: reconstituted DNA polymerase III holoenzyme replication, biochemical; series mostly up to 57.1 µM. Here is the method: NIH Molecular Libraries Screening Centers Network [MLSCN]
NIH Chemical Genomics Center [NCGC]
Assay Provider: Charles McHenry, University of Colorado
E. coli DNA polymerase III holoenzyme complex was assayed for DNA production by fluorescent detection of the double-stranded DNA product with PicoGreen dye. The holoenzyme complex was reconstituted from the following purified protein components: DNA Polymerase III, beta subunit processivity factor, SSB single-stranded DNA binding protein, and Primase. Single-stranded, circular M13Gori was used as a substrate with dNTPs and NTPs also supplied to the substrate reagent. Compounds from the NCGC collection were incubated with the holoenzyme mixture for 15 min at room temperature to allow binding to occur, and then the reaction was started by the addition of substrate. After 30 min incubation at room temperature, PicoGreen solution containing EDTA was added to stop the reaction and to visualize the double-stranded DNA produced. Reaction progress was measured in a ViewLux CCD imager in fluorescence intensity mode by using 480 nm excitation and 540 nm emission filter set.
NCGC Assay Protocol Summary:
Buffer. 50 mM Hepes-KOH, pH 7.5, 5 % Glycerol, 0.02% NP40, 30 mM potassium;
glutamate, 1.5 mM Magnesium Acetate, 16 uM TCEP.
Buffer in columns 3 and 4 as negative control (no enzyme).
Substrate solution: 5 uM each dATP, dGTP, dCTP and TTP, 50 uM each GTP, CTP, UTP and 200 uM ATP, 1.4 nM M13gori (final concentrations).
Enzyme: 154 nM SSB, 2 nM Primase, 1 nM Beta, 0.35 nM Pol III (final concentrations).
PicoGreen/EDTA: 10 mM Tris-HCl, 10 mM EDTA, 5 uM PicoGreen (final concentrations).
Control titration: ChemBridge 5805060 (from 10 mM, then 1:2, in duplicate) was pin-transferred to upper half of column 2.
Three uL of holoenzyme mixture were dispensed to 1536-well Greiner black solid bottom plates. Compounds and controls (23 nL) were transferred via Kalypsys PinTool. The plates were incubated for 15 min at room temperature, and then 1 uL of substrate solution was added to start the reaction. After room temperature incubation for 35 minutes, 1 uL of PicoGreen solution was added to each well and the plates were read 480 nm excitation and 540 nm emission using ViewLux (Perkin-Elmer) High-throughput CCD imager and fluorescence protocol settings.
Keywords: NIH Roadmap, MLSCN, MLI, MLSMR, qHTS, NCGC, DNA Polymerase III, DNAPol3, DNAPoly3, DNA replication targets
A general note: Quantitative high-throughput screening tests each substance at several concentrations.
In the case of `NS(=O)(=O)c1cc(C(=O)O)c(Cl)c([N+](=O)[O-])c1Cl`, the activity change, negative = inhibition is -10.9% [at 11.4 µM]. Same read-out and setting: the result for `COC(=O)[C@@]1(Cc2ccc(F)cc2)[C@H]2c3cc(C(=O)N4CCCC4)n(C[C@H](O)CO)c3C[C@H]2CN1C(=O)c1ccccc1` reads “inactive”.

Turning to `C[C@@H]1O[C@@H](O[C@@H]2[C@@H](O)[C@H](OCCc3ccc(O)c(O)c3)O[C@H](CO[C@@H]3O[C@H](CO)[C@@H](O)[C@H](O)[C@H]3O)[C@H]2OC(=O)/C=C/c2ccc(O)c(O)c2)[C@H](O)[C@H](O)[C@H]1O`, the activity change, negative = inhibition entry was “inactive”. Still for that read-out and setting: the result for `O=C(O)C1=CCCN(CCON=C(c2ccccc2)c2ccccc2)C1` reads “inactive”. In the case of `CC(=O)O[C@]1(C(C)=O)CC[C@@H]2[C@@H]3C=C(C)C4=CC(=O)CC[C@@]4(C)[C@H]3CC[C@]21C`, the activity change, negative = inhibition result is “inactive”. On the same count and under the same terms, the result for `CC(C)NC[C@H](O)c1ccc2ccccc2c1` reads “inactive”; that for `CC(=O)Oc1ccccc1C(=O)Nc1ncc([N+](=O)[O-])s1`, “inactive”; that for `O=C(Nc1cccc(F)c1)N1CC2(CCN(C(=O)c3cnccn3)CC2)C1`, “inactive”. Take `O=C(NCc1cccnc1)c1cn(-c2ccccc2)nc1-c1cccs1`: the activity change, negative = inhibition entry was “inactive”.

On to `CC1CCN(c2oc(-c3ccccc3F)nc2C#N)CC1`, for which the activity change, negative = inhibition result was “inactive”. `CCOC(=O)c1sc(N(Cc2ccccc2)C(=O)CN2C(=O)CN(C)C2=O)nc1C`: the activity change, negative = inhibition result was “inactive”. Still for that read-out and setting: next, `COc1ccccc1N1CCN(Cc2ccc(OC)c3ccccc23)CC1`: “inactive”; `O=c1[nH]c(=O)c2nc3ccccc3nc2[nH]1`: “inactive”. Same read-out and setting: the result for `CCOc1ccccc1C1C(C(=O)OC)=CN(C)C=C1C(=O)OC` reads “inactive”. As to `O=C(O)/C(=C/c1c(C(=O)O)[nH]c2cc(Cl)cc(Cl)c12)c1ccccc1`, the Potency is 31.6 µM (active). Consider `Cn1c(SCC(=O)Nc2cccc(NC(=O)c3cccs3)c2)nnc1-c1ccncc1`, for which the activity change, negative = inhibition entry was “inactive”.

For `O=C(O)CC(C(=O)O)C(CC(=O)O)C(=O)O` (centres undefined), the activity change, negative = inhibition result was “inactive”.

Consider `CCOC(=O)CC1C(=O)NCCN1C(=O)COc1ccc(Br)cc1C` (centres undefined), for which the activity change, negative = inhibition result is “inactive”. The same measure, in the same setting: the result for `COC(=O)[C@@]1(Cc2ccc(F)cc2)[C@@H]2[C@@H](CC(=O)[C@H]2CC(=O)C(=O)N2CCCC2)CN1C(=O)c1ccccc1` reads “inactive”. Same read-out and setting: next, `O=C(CSc1nnc(-c2ccncc2)n1C1CCCCC1)Nc1ccccc1`: “inactive”. On the same count and under the same terms, next, `CC(C)NC(=O)N1CCCC2(CCN(C(=O)c3cccn3C)CC2)C1`: “inactive”; `C/C=C1\C(=O)C[C@@H]2[C@@H]3CCC4=CC(=O)CC[C@@]4(C)[C@H]3CC[C@@]12C`: “inactive”.

For the compound `COc1ccc2[nH]cc(CCNc3cc(-c4ccccc4CN(C)C)ncn3)c2c1`, the activity change, negative = inhibition entry was “inactive”.

Take `COC(=O)[C@@]1(Cc2ccc(F)cc2)[C@H]2c3cc(C(=O)N4CCCC4)n(Cc4ccc(OC(F)(F)F)cc4)c3C[C@H]2CN1C(=O)c1ccccc1`: the activity change, negative = inhibition result was “inactive”. The same measure, in the same setting: the result for `COC(=O)[C@H](C)[C@H]1C[C@]1(C)[C@H](NC(=O)OCc1ccccc1)c1ccccc1` reads “inactive”. Same read-out and setting: the result for `O=c1cc(-c2ccccc2)[nH]c2nc(Cl)ccc12` reads “inactive”. As to `COc1ccc(C[C@H](N)C(=O)N[C@@H]2[C@H](O)[C@H](n3cnc4c(N(C)C)ncnc43)O[C@@H]2CO)cc1`, the activity change, negative = inhibition result is “inactive”.

On to `Cc1cccn2c(=O)c3cc(C(=O)NCc4ccccn4)n(C)c3nc12`, for which the activity change, negative = inhibition result was “inactive”.

For `COc1ccc(-n2c(=O)c(-c3cn(C)c4ccccc34)nc3cnc(OC)nc32)cc1`, the activity change, negative = inhibition result was “inactive”. In the case of `O=S(=O)(Nc1nccs1)c1ccc2c(c1)OCCO2`, the activity change, negative = inhibition entry is “inactive”.

As to `N#Cc1c(NC(=O)CSc2nc3ccccc3c(=O)n2Cc2ccco2)sc2c1CCCC2`, the activity change, negative = inhibition result is “inactive”.

`COC(=O)C1=C(C)N(C)C(C)=C(C(=O)OC)C1c1cccc(Br)c1`: the activity change, negative = inhibition entry is “inactive”.

Turning to `O=C(Nc1c2c(nn1-c1ccc(F)cc1)CS(=O)C2)C12CC3CC(CC(C3)C1)C2` (centres undefined), the activity change, negative = inhibition entry was “inactive”.

`O=C(NCc1ccccn1)c1cc2ccccc2oc1=O`: the activity change, negative = inhibition result was “inactive”. The same measure, in the same setting: next, `OCCN1CCN(CC/C=C2\c3ccccc3Sc3ccc(C(F)(F)F)cc32)CC1`: “inactive”. Consider `COc1cccc(Cn2c(=O)c(-c3cc(F)cc(F)c3)nc3cnc(OC)nc32)c1`, for which the activity change, negative = inhibition result is “inactive”. Still for that read-out and setting: the result for `COc1ccc2nc(N3CCCC(O)C3)c(C#N)cc2c1` (centres undefined) reads “inactive”. For `Cc1ccc(N2C(=O)c3oc4ccccc4c(=O)c3C2c2cccnc2)nc1` (centres undefined), the activity change, negative = inhibition result is “inactive”. On the same count and under the same terms, the result for `COc1ccc(-c2nnc(SCC(=O)NC3CCCCC3)o2)cc1OC` reads “inactive”; that for `CCCCCCN(C(=O)CCCCCN1C(=O)NC(c2ccc(C(F)(F)F)cc2)C(C(=O)OCc2ccccc2)=C1C)C(C(=O)NCCCC)c1ccc(OCC(=O)OC)c(C(=O)OC)c1` (centres undefined), “inactive”; that for `COc1ccc(OC)c(NC(=O)CSc2nc(N)c(-c3ccccc3)c(=O)[nH]2)c1`, “inactive”.

On to `O=C1C(c2[nH]c3ccccc3c2O)=Nc2ccccc21`, for which the Potency is 3.98 µM (active). For `COc1ccc(NC(=O)N2CC3(CCN(C(=O)c4cccn4C)CC3)C2)cc1`, the activity change, negative = inhibition result was “inactive”. Same read-out and setting: the result for `CC1Cc2nc(SCC(=O)Nc3ccccc3F)n(C)c(=O)c2S1` (centres undefined) reads “inactive”; that for `COc1cccc(-c2cc3nc4c(c(N5CCC6(CC5)OCCO6)n3n2)CCCC4)c1`, “inactive”; that for `COc1ccc(N2C(=O)c3cccc4cccc(c34)C2=O)nn1`, “inactive”. Same read-out and setting: the result for `c1ccc2c(Nc3ccncc3)nc(-c3ccoc3)nc2c1` reads “inactive”. The same measure, in the same setting: next, `COc1ccc(N)c(OC)c1`: “inactive”. `Cc1[nH]c(N)nc(=S)c1CCCNc1ccccc1`: the activity change, negative = inhibition was -9.5% [at 11.4 µM].

Consider `N#C/C(=C\c1ccc(O)c(O)c1)C(N)=O`, for which the activity change, negative = inhibition result was “inactive”. The same measure, in the same setting: next, `Cc1cc(C)cc(N(CC(=O)NCC2CCCO2)S(=O)(=O)c2c(C)noc2C)c1` (centres undefined): “inactive”. The same measure, in the same setting: next, `NCCNCC1CCNCC1`: -9.7% [at 11.4 µM]; `CC(C)Cc1ccc(S(=O)(=O)N2CCN(C(=O)c3ccco3)CC2)cc1`: “inactive”.

As for `COC(=O)C1(C)C=CCN1C(=O)c1ccccc1` (centres undefined), the activity change, negative = inhibition entry is “inactive”. The same measure, in the same setting: next, `COc1ccc(CNc2ncnc3ccc(-c4cccnc4)cc23)c(OC)c1`: “inactive”; `CCN(CC)S(=O)(=O)c1ccc(NC(=O)CN(c2cccc(F)c2)S(C)(=O)=O)cc1`: “inactive”. For `O=C(Nc1c(-c2ccccc2)nc2c(Br)cc(Br)cn12)c1ccco1`, the activity change, negative = inhibition result was “inactive”.

For `OCCNCCCCOc1ccccc1F`, the activity change, negative = inhibition was -4.9% [at 11.4 µM]. Still for that read-out and setting: next, `CC1=C2C(=O)OC(c3ccoc3)C2(C)CCC1` (centres undefined): “inactive”.
